Assay outcomes deposited in PubChem BioAssay by Broad Institute.
Tgondii IFNg: T. gondii growth inhibition with IFN-gamma, primary screen, cell-based; Toxoplasma gondii growth in IFN-gamma-treated host cells; stronger effect = lower value; activity change, negative = inhibition, % (test concentration not listed); 3.8% of 69,000 active; AID 1259416, 2018; in the data active = activity change below about -70%, passing the limit was not always enough;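 also: host cells are HeLa cells infected with Toxoplasma gondii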
Numbers stand for hits; 0 = inactive. This excerpt belongs to a sample that is enriched for hits.

SMILES | Tgondii IFNg
COc1ccc(C2c3c(n[nH]c3C)CC(C)(O)C2C(C)=O)cc1OC (centres undefined) | 0
Cc1ccc(CN2C[C@@H]3c4nc(N(C)C)ncc4CS(=O)(=O)[C@H]3C2)cc1 | 0
Cc1ccc2nc(-c3ccc(Cl)c(C)c3)cn2c1 | -97.2
O=C1SCCc2c1n(Cc1ccccc1)c1ccccc21 | 0
Cc1oc(-c2ccccc2)nc1CN1C(=O)C(O)(c2cccc(F)c2)c2ccccc21 (centres undefined) | -105.1
CC(C)c1ccc(NS(=O)(=O)c2cc3c4c(c2)CCC(=O)N4CCC3)cc1 | 0
O=S(=O)(N1CCOCC1)N1CCC(Oc2cnccn2)CC1 | 0
Cc1cccnc1CN(Cc1ccccc1)C(=O)CC1C(=O)NCCN1C(C)C (centres undefined) | 0
C[C@@H]1CN(c2c(F)c(F)c3c(=O)c(C(=O)O)cn(C4CC4)c3c2F)C[C@H](C)N1 | 0
COC(=O)c1c(NCc2ccc(F)cc2)c2cccc(Cl)c2[nH]c1=O | -87.7
COCCNc1c(-c2cnc(N(C)C)nc2)nc2cnccn12 | 0
Cc1cc(C)c(NC(=O)CN2C(=O)CCc3cc(S(=O)(=O)N4CCCCC4C)ccc32)c(C)c1 (centres undefined) | 0
Cc1nnn2c1COCC(CNCc1cccc(C#N)c1)C2 (centres undefined) | 0
COc1ccc(S(=O)(=O)Nc2ccc3c(c2)C(=O)N([C@H](C)CO)C[C@@H](C)[C@@H](CN(C)S(=O)(=O)c2ccc(Cl)cc2)OCCCC[C@@H](C)O3)cc1 | -110.5
CCOC(=O)c1cccnc1-c1ccc(-c2ccn[nH]2)cc1 | 0
CCOc1ccc(-c2nc3c(s2)CN(S(=O)(=O)Cc2ccccc2)CC3)cc1 | 0
Cc1ccccc1N1CC2(CCN(C(=O)Cc3ccc(F)cc3)C2)CC1=O (centres undefined) | 0
CC(=O)[C@@]1(O)CCC2C3CCC4=CC(=O)CC[C@]4(C)C3CC[C@@]21C (some centres undefined) | 0
O=C(Nc1ccccc1-c1ccccc1)c1csnn1 | 0
Nc1nc(Nc2ccc(S(N)(=O)=O)cc2)nn1C(=O)c1c(F)cccc1F | -72
CN(C)CC1(O)CCCN(c2ncccc2C(N)=O)CC1 (centres undefined) | 0
COc1ccc(-c2nc3cc4c(cc3o2)Oc2ccccc2N4)cc1 | 0
COc1ccc(NC(=O)c2nnn(Cc3nc(-c4ccccc4)oc3C)c2C)cc1OC | 0
CCCCC[C@H](CC(=O)NO)C(=O)N[C@H](C(=O)N1CCC[C@H]1CO)C(C)C | -77.3
O=C(NC1CCC1)[C@H]1C[C@H]2CN(Cc3ccccc3)C[C@H]1O2 | 0
SMILES | Tgondii IFNg
COc1cccc(NC(=O)N2CCN(Cc3nc(-c4ccc(C)cc4)oc3C)CC2)c1 | 0
Cc1nn(-c2ccc(F)cc2F)c(=O)c2nc(-c3ccccc3)sc12 | 0
O=C(NCc1cccc(F)c1)c1nc(CS(=O)(=O)c2ccc(Cl)cc2)no1 | -87
CCCNC(C)(C)COC(=O)c1ccccc1 | 0
CSc1cccc(NC(=O)N2CCC3(CC2)Nc2cc(F)ccc2-n2cccc23)c1 | 0
CCOC(=O)c1cc2c(C)nccn2c1 | 0
CO[C@@]12[C@@H]3NC3CN1C1=C(C(=O)C(N)=C(C)C1=O)[C@@H]2COC(N)=O (some centres undefined) | -80
C[C@H](NC(=O)C[C@@H]1C=C[C@@H](NC(=O)c2cccnc2)[C@@H](CO)O1)c1ccccc1 | 0
Cc1ccc(C(=O)N2CCC(N(C)Cc3ccccc3)CC2C(=O)O)o1 (centres undefined) | 0
CCCNC(=O)N(C)C[C@H]1Oc2cc(C#C[C@@H](C)O)ccc2S(=O)(=O)N([C@@H](C)CO)C[C@@H]1C | 0
CN(C)[C@@H]1C[C@@H](CO)N(Cc2c(Cl)nc3sccn23)C1 | 0
Fc1ccccc1CNc1nc(-c2nnc(-c3ccccc3)o2)nc2ccccc12 | -76
CN1CCCC2(CCN(Cc3cn(CC(=O)O)c4ccccc34)C2)C1=O (centres undefined) | 0
CC(C)NC(=O)N1CCC2(CC1)c1ncc(-c3ccnn3C)n1CCN2C | -89
Cc1cccc(C)c1NC(=O)C(=O)NCCc1csc(-c2ccc(Cl)cc2)n1 | 0
COc1cc2c(cc1-c1c(-c3ccccc3)ncn1CC(N)=O)CCC2 | 0
CCCN1CCc2c(C(=O)N3CCN(C)CC3)n[nH]c2C1 | 0
CC(NCCc1ccc(O)cc1)C(O)c1ccc(O)cc1 (centres undefined) | 0
Oc1c(Cl)c2nc3ccccc3nc2c2ccccc12 | -105
O=C1N(Cc2ccccc2)C(=O)C2(CCN(Cc3ccsc3)CC2)N1CCc1ccccc1 | 0
CSc1nnc(-c2ccccc2)n1C | 0
CC(C)C(=O)Nc1ccc2c(c1)C(=O)N(C)[C@@H]1CC[C@H](CC(=O)NCCc3ccccc3)O[C@@H]1CO2 | 0
O=C(O)c1cccnc1CN1CCN(c2cccc(Cl)c2Cl)CC1 | 0
CN1CCN(C2=Nc3cc(F)ccc3Cc3ccccc32)CC1 | 0
Cc1ccc2c(c1)CCC21CCN(c2nncs2)CC1 | 0
SMILES | Tgondii IFNg
CN(C)C(=O)N1CCN(c2ccc3ccc(C(=O)NCCc4ccccc4)cn23)CC1 | 0
CCOc1cccc(C2c3[nH]c4ccccc4c3CCN2C(=O)C2CC2)c1 (centres undefined) | 0
CCOC(=O)c1cnc2c(cnn2CC)c1NN=C(C)C | 0
O=C1N(Cc2ccccn2)C(=O)C2(CCN(Cc3ccc4c(c3)OCO4)CC2)N1CCc1ccccc1 | 0
CSc1cccc(NC(=S)NCc2ccc(F)cc2)c1 | 0
CO[C@H]1CN(C)C(=O)c2cc(NC(=O)c3ccc(Oc4ccccc4)cc3)ccc2OC[C@H](C)NC[C@@H]1C | -91.9
O=C(O)C1CC2(CCNCC2)CN1Cc1nc2ccccc2[nH]1 (centres undefined) | 0
Cc1ccc2nc(NC(=O)CN3C(=O)CCc4cc(Br)ccc43)sc2c1 | 0
CCCc1cc(N2CC(c3ccccn3)C2)nc(C)n1 | 0
CN(C)C(=O)N1C[C@@H](C(=O)NCc2ccco2)C[C@@H]2OCC[C@@H]21 | 0
COc1ccc(-c2nsc3c(SCc4ccccc4)ncnc23)cc1 | 0
O=C(c1ccco1)N1C[C@@H]2[C@H](C1)c1ccccc1[C@@H]2N1CCOCC1 | 0
Cn1nc(-c2ccccc2)cc1NC(=O)Cn1cnc(Cl)c1Cl | 0
CCN(CC)CCNC(=O)C1=C(C)C(=O)OC12CCN(S(=O)(=O)c1cccs1)CC2 | 0
CO[C@H](CN(C)Cc1ccc2c(c1)OCO2)[C@H](C)CN(C(=O)c1ccccc1)[C@@H](C)CO | 0
COc1ccc(-c2cc3c(=O)n(Cc4nc(-c5ccccc5)oc4C)ccn3n2)cc1 | 0
Cc1cccc(-c2nnc(-c3nc(NCCc4cnc[nH]4)c4ccccc4n3)o2)c1 | 0
Cc1cccc(C)c1NC(=O)Cn1ncc2c(N3CCN(c4ccccn4)CC3)ncnc21 | 0
CN(C)C(=O)c1ccc2nnc3ncn(Cc4ccccc4)c3c2c1 | 0
Cc1ccc(N2CC[C@@](C)(O)[C@@H](Cc3ccccc3)C2)nn1 | 0
Cc1csc2ncnc(-c3cccc4[nH]ccc34)c12 | -74
Cc1c(C)n(C2CCCC2)c2ncnc(OC3CCN(C(=O)Cc4ccsc4)CC3)c12 | -80
CCCc1nc(NCc2cc(-c3ccccc3)n[nH]2)c2cnn(C)c2n1 | -83
FC(F)(F)c1ccc(CSc2ncc(-c3ccc(Cl)cc3)o2)cc1 | 0
CC(C)N=C(N)/N=C(\N)Nc1ccc(Cl)cc1 | 0
Cc1ccccc1-c1ccc2c(c1)O[C@H](CN(C)C(=O)Nc1ccc(C(F)(F)F)cc1)[C@H](C)CN([C@H](C)CO)S2(=O)=O | 0
COc1cc2c(cc1C(=O)N(C)Cc1nc(C)no1)CCC2 | 0
